In the library only some 8.1% were active in any assay of this set; here they are far more common.
KB-V1 cytotox: qHTS assay for MDR1-selective chemotherapeutics: Primary screen using the drug-selected MDR subline cells KB-V1 | KB-V1 MDR cells viability, CellTiter-Glo, 72 h | Potency, µM (series often up to 46.1 µM), usual class: cytotoxic | 400,000 tested, 3.4% active | AID 1347076, 2019; also: nearly all actives have a fitted effect of over 60% in size
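Potencies derive from concentration-effect curves fitted to normalized luminescence (CellTiter-Glo) of KB-V1 cells treated for 72 h at 37 degrees C in phenol-red-free DMEM containing 10% FBS.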
KB-3-1 cytotox: qHTS assay for MDR1-selective chemotherapeutics: Primary screen using the parental adenocarcinoma cell KB-3-1; KB-3-1 viability, CellTiter-Glo ATP luminescence, 72 h; 400,000 tested, 1.4% active; AID 1347075, 2019; Potency, µM (series often up to 46.1 µM), actives largely listed as cytotoxic; also: nearly all actives have a fitted effect of over 60% in size
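Multi-concentration cytotoxicity screen in KB-3-1 cells grown in DMEM lacking phenol red with 10% FBS. After 72 h at 37 °C with compound, ATP-dependent luminescence was recorded.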
ELG1 DNA repair: qHTS screen for small molecules that inhibit ELG1-dependent DNA repair in human embryonic kidney (HEK293T) cells expressing luciferase-tagged ELG1; HEK293T ELG1-luciferase reporter, luminescence, 16 h; DNA damage induced by 5-fluorouridine; Potency, µM (titrated, usually from 46.1 µM), hits mostly inhibitors; 330,000 tested, 2.3% active; also: nearly all actives have a fitted effect of over 55% in size
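HEK293T cells expressing luciferase-tagged ELG1 (2,000/well) received 5-Fluorouridine plus compound or DMSO for 16 hr at 37 °C. Luciferase was read by ONE-Glo luminescence after 30 min at room temperature.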
MCF10A rereplic: A quantitative high throughput screen for small molecules that induce DNA re-replication in MCF 10a normal breast cells; AID 624296, 2012; Potency, µM (top dose mostly 46.1 µM), actives largely listed as activators; 350,000 tested, 2.9% active; MCF 10A DNA re-replication, Hoechst nuclear intensity, 48 h; also: nearly all actives have a fitted effect of over 50% in size
SW480 rereplic: A quantitative high throughput screen for small molecules that induce DNA re-replication in SW480 colon adenocarcinoma cells. 340,000 tested, 1.8% active. SW480 DNA re-replication, Hoechst DNA content imaging, 48 h. Potency, µM (top dose mostly 46.1 µM), actives largely listed as activators. AID 624297, 2012; also: nearly all actives have a fitted effect of over 55% in size
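SW480 cells exposed to compounds for 48 hr at 37 C, 5% CO2, then Hoechst-stained 40 min. Nuclear DNA content imaged by fluorescence scanning (405 nm excitation, 500-530 nm emission); re-replication scored as increased high-intensity nuclei.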
A number is an active result; – = inactive; ? = inconclusive; · = no result given; ! = a repeat was not active. Calls follow the shape of the dose curve; as a rule, active = well fitted curve in the direction sought with a large enough effect; inconclusive = small, poorly fitted or top-dose-only effect, or another doubt; inactive = no such curve, though single readings can be large; an effect the other way counts as inactive or inconclusive.

SMILES	KB-V1 cytotox	KB-3-1 cytotox	ELG1 DNA repair	MCF10A rereplic	SW480 rereplic
Cc1ccccc1OCCNC(=O)CNC(=O)c1ccccc1O	16µM	–	–	–	–
O=C(CSc1nnc2c3ccccc3c3ccccc3c2n1)Nc1ccccc1F	3.7µM	–	–	–	–
CCc1nc2ccc(C(=O)NCc3cccs3)cn2c1N(CCC(C)C)CCN(C)C	–	–	·	·	·
COc1ccc(C2c3ccc4ccccc4c3Oc3ncn(CCO)c(=N)c32)cc1OC (configuration not stated)	?	–	–	–	?
Cc1nc2ccccn2c1C(=O)N/N=C/c1cc(C)n(-c2ccc(Br)cc2)c1C	?	20.6µM	?	?	–
CC[C@]12C(=O)N(C)C[C@H]([C@@H]3C(=O)N(C)C(=O)[C@@H]31)N2C(=O)c1ccc(F)cc1	–	–	·	–	–
O=C(NCc1ccccc1Cl)c1ccc(Cn2cc(C(F)(F)F)ccc2=O)cc1	6.5µM	–	–	–	–
COc1ccc(C(CNc2ncnc3sccc23)N(C)C)cc1OC (configuration not stated)	?	–	–	–	–
CCNC(=O)C1(C)CCN(Cc2ccc(OC(F)(F)F)cc2)C1 (configuration not stated)	–	–	·	·	·
CCOC(=O)c1c(NC(=O)CN2CCCc3ccccc32)sc(C(C)=O)c1C	4.1µM	–	–	–	–
Cc1ccc(C(=O)OCC(=O)NC2CCCC(C)C2C)s1 (configuration not stated)	–	–	·	·	·
COc1ccc(C)cc1Nc1n[n+](-c2ccccc2)c(-c2ccc(N(C)C)cc2)s1	–	?	–	?	?
CN(Cc1cccc(Cl)c1Cl)C(=O)c1ccccc1SCC(=O)N1CCCC1	–	?	·	?	–
Oc1ccc(Nc2nc(-c3ccc(O)cc3)cs2)cc1	–	?	?	12.6µM	?
COc1ccc(Cl)cc1Nc1nc2ccc(C)cc2n2cnnc12	–	–	?	8.2µM	–
CCn1c(SCC(=O)Nc2cccc(OC)c2)nnc1-c1ccc(Cl)cc1	11.6µM	?	?	–	–
COCC(CN1CCN(C2=NS(=O)(=O)c3ccccc32)CC1)OC(=O)c1ccc(OC)cc1 (configuration not stated)	?	–	–	?	–
O=C(CCCCC(=O)Nc1ccccc1Cl)Nc1ccccc1Cl	–	–	–	–	2.9µM
Cc1ccc(S(=O)(=O)CC(=O)Nc2nc3ccccc3s2)cc1	–	–	–	–	–
CSCC[C@@H](C(=O)NCCCCCCCCCCC(=O)N1CCN(C(=O)OC(C)(C)C)CC1)n1cc(CCO)nn1	–	?	18µM	–	–
Cc1ccccc1C(=O)N/N=C/c1ccccn1	20.6µM	?	?	–	?
O=C1CN(C(=O)COC(=O)c2ccccc2Br)c2ccccc2N1	·	·	–	–	–
CC(=O)C1CCC2C3CC=C4CC(SC(=N)N)CCC4(C)C3CCC12C (configuration not stated)	23µM	?	·	?	?
Clc1ccc(-c2nnc3sc(-c4ccc(Br)o4)nn23)c(Cl)c1	?	–	–	9.2µM	–
CCOC(=O)CSc1nc(-c2ccncc2)ccc1C#N	–	–	?	11.6µM	–
SMILES	KB-V1 cytotox	KB-3-1 cytotox	ELG1 DNA repair	MCF10A rereplic	SW480 rereplic
CCn1c(COc2ccccc2)nnc1SCC(=O)Nc1cc(C)ccc1OC	14.6µM	–	?	–	–
Cc1nn(-c2ccccc2)c(Cl)c1/C=N/NC(=O)c1cccc(S(=O)(=O)N2CCCC2)c1	–	–	13µM	–	–
O=C(OCC(=O)N1CCN(C(=O)c2ccco2)CC1)c1cc(-c2ccccc2)nc2ccccc12	–	–	15µM	?	–
CC1CCCCC1NC(=O)COc1ccccc1C#N (configuration not stated)	–	–	?	–	?
Cc1cc(C)nc(SCNC(=O)c2ccccc2)n1	–	–	–	?	5.8µM
CC1CCC2C(=O)N(c3cccc(OS(=O)(=O)c4ccccc4)c3)C(=O)C2C1 (configuration not stated)	?	–	–	–	–
C1=CN2CC=Cc3cc(/C=C/c4ccnc5ccccc45)cc(c32)C1	–	–	·	·	·

Source: PubChem
